S1P4 ag: human S1P4 receptor agonism; 0.35% of 220,000 active; O95977; S1P4-expressing cell line, agonist reporter assay; AID 1509; activation, % at 4.98 µM; in the data active = activation above about 11%
KCC2 mod: KCC2 (human) Cl- transport modulation; KCC2 cells, thallium flux FluoZin-2 fluorescence; B-score of Tl+ flux slope (higher = more flux/activation; lower = inhibition) at 10 µM; 2.2% of 190,000 active; AID 1456;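 active = thallium flux slope and its plate-corrected score both differing from the plate sample mean at a set confidence after two filtering rounds, in either direction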;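 also: slope of fluorescence scaled to starting intensity during 10 to 20 s after thallium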
Target sequence (Q9H2X9 whole entry, looked up): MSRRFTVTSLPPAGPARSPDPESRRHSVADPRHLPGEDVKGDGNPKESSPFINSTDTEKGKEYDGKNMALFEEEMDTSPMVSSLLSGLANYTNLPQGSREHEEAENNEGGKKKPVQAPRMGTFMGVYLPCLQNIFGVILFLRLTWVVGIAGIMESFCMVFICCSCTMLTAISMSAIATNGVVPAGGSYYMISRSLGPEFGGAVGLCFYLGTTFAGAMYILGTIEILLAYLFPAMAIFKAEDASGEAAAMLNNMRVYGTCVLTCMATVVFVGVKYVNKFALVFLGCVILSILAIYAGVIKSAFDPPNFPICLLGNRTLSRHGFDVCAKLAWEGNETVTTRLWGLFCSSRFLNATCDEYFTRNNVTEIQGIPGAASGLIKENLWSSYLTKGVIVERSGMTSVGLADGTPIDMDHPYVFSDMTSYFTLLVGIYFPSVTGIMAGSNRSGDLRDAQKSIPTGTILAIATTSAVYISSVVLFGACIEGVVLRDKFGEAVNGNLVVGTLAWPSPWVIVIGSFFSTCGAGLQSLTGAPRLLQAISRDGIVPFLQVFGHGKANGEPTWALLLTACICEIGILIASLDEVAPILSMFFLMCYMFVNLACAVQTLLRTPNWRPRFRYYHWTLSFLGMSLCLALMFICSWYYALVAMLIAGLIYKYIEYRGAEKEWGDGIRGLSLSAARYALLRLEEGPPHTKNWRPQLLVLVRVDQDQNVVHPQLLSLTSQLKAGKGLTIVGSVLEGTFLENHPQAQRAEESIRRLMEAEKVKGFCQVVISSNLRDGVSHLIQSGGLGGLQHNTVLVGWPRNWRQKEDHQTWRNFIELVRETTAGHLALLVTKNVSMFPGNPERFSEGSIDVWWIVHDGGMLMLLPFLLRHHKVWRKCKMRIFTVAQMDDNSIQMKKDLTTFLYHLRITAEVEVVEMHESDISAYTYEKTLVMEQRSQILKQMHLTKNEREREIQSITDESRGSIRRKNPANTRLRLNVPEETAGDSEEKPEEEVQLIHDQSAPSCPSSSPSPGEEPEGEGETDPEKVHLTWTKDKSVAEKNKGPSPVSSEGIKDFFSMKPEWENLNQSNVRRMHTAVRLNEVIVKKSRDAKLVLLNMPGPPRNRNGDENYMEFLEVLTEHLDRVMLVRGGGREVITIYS
S1P3 antagonist: S1P3 (human) receptor antagonism; Q99500; CHO S1P3 NFAT-BLA reporter, FRET fluorescence, antagonist mode; inhibition, % at 4.98 µM; 0.27% of 170,000 active; AID 485;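 active = inhibition above the plate cutoff, the mean inhibition of test wells on that plate plus 3 SD, cut at about 28% in these data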;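 also: cells challenged with S1P at its EC80 of 0.8 µM; blue over green emission ratio from cleaved BLA substrate after 4 h stimulation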
RAM network inh: yeast RAM network inhibition. inhibition, % at 50 µM. S. cerevisiae dse1pr::URA3 reporter, 5-FOA growth OD615, 2 d; analog-sensitive cbk1-as2 kinase mutant strain. AID 868. 1.8% of 190,000 active;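 active = inhibition above a set limit, 3 SD over mean compound inhibition, cut at about 8.4% in these data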;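 also: inhibition rescues growth on 5-FOA so higher OD means more RAM inhibition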
ROMK primary: modulators of human ROMK potassium channel; B-score at 10 µM; AID 1918; Tet-inducible ROMK, thallium flux fluorescence; actives lie on both sides; P48048; 2% of 130,000 active;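 active = signal ratio slope over the read window, or its plate-corrected B-score, at least 3 SD from the plate mean, either direction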;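 also: B-score of the F/F0 ratio slope over 7 to 12 s after thallium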
S1P4 antagonist: human S1P4 receptor antagonism; O95977; S1P4-expressing cells, antagonist mode, reporter read-out; inhibition, % at 4.98 µM; 0.26% of 220,000 active; in the data active = inhibition above about 29%
ROMK hit retest: human ROMK channel modulation, retest confirmation. AID 1917. 54% of 3,000 active. normalized thallium flux (F/F0 slope) at 10 µM. ROMK thallium flux, fluorescence ratio; hits give low values. shares compounds with ROMK primary;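 active = Flux at 10 µM at least 3 SD below or above vehicle control mean in one or both replicates; inconclusive = no clear call, values can overlap the other calls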
Of the large screens only hits and unclear results are named; the others gave an inactive call (follow-up assays come after a bar, where shown). A selection: hits, their analogues and other compounds. The true share with any hit is near 5.1%.

O=C(CCC1N=C2c3ccccc3N=C(SCc3ccc(Cl)cc3)N2C1=O)NCc1ccco1 (stereo not given)	ROMK primary -4.1 (no result: KCC2 mod) | ROMK hit retest 0.061
Cc1ccccc1Cn1cc(C)c(=O)[nH]c1=O	ROMK primary 2.05 | ROMK hit retest inactive
Cc1cc2nnc(SCC(=O)N3CCCCC3)n2c(N)n1	ROMK primary 1.31 | ROMK hit retest inactive
Cc1cccc(C)c1OCC(O)CNS(=O)(=O)c1ccccc1C(=O)N1CCCCC1 (stereo not given)	none (no result: KCC2 mod, S1P3 antagonist) | ROMK hit retest inactive
Cc1ccc(S(=O)(=O)N2CCC(NC(=O)c3cccc(C)c3)CC2)cc1	none (no result: KCC2 mod, ROMK primary)
Cc1ccc(C)c(C(=O)CCC(=O)NCc2ccc(Cl)cc2)c1	none
COc1ccc(-c2c[n+](CC(=O)OC3CC(C)CCC3C(C)C)c3n2CCC3)cc1 (stereo not given)	none (no result: ROMK primary) | ROMK hit retest 0.051
O=C(O)C1CCCCC1C(=O)Nc1cc(C(F)(F)F)ccc1Cl (stereo not given)	none
O=C(CSc1cccc2cccnc12)Nc1cccc(S(=O)(=O)N2CCOCC2)c1	none
CN1CCN(S(=O)(=O)c2ccc3c(c2)OCCO3)CC1	none (no result: S1P3 antagonist)
O=C(Nc1ccc(Br)cn1)C1CCCN1S(=O)(=O)c1ccccc1 (stereo not given)	none (no result: S1P3 antagonist, ROMK primary)
COc1cccc(CN2C(=O)c3cccc(N)c3C2=O)c1	ROMK primary -2.13 | ROMK hit retest 0.0568
C#Cc1ccc([C@H]2C=C(C(=O)Nc3ccccc3)O[C@@H](OCc3ccc(CO)cc3)C2)cc1	none (no result: S1P4 ag, S1P3 antagonist, RAM network inh, ROMK primary, S1P4 antagonist)
Cc1nn(C)cc1C(C(=O)NC1CCCCC1)N(Cc1ccccc1Cl)C(=O)c1cnccn1 (stereo not given)	none
CCn1cc(C(=O)N2CCN(c3cccc(Cl)c3)CC2)c2cc(OC)c(OC)cc2c1=O	ROMK primary 1.3 (no result: S1P3 antagonist) | ROMK hit retest inactive
CC(C)COC(=O)/C(C#N)=C/c1c[nH]c2ccccc12	none (no result: ROMK primary) | ROMK hit retest 0.0336
CC(=O)c1cc2c(cc1NC(=O)c1cc3nc(C(C)C)cc(C(F)(F)F)n3n1)OCO2	none (no result: KCC2 mod, ROMK primary) | ROMK hit retest inactive
Cc1ccc(S(=O)(=O)N2CCC(=O)N(C(COCc3ccc(Cl)cc3)Cc3ccccc3)CC2)cc1 (stereo not given)	ROMK primary -4.37 | ROMK hit retest inconclusive
CC(=O)N1CCN(C2=NC(=O)/C(=C\c3cccs3)S2)CC1	ROMK primary -6.7 | ROMK hit retest inactive
CCN(CC)CCSc1nnc2c3cc(C)ccc3n(Cc3ccccc3)c2n1	none (no result: RAM network inh)
O=S(=O)(Nc1cccc(-c2cn3cccnc3n2)c1)c1ccc(-c2ccccc2)cc1	none (no result: S1P3 antagonist, ROMK primary) | ROMK hit retest inactive
C=CCOC(=O)C1=C[C@@H](c2coc3ccccc3c2=O)C[C@@H](OCc2ccc(CO)cc2)O1	none (no result: ROMK primary)
CCOC(=O)c1[nH]c(C)c(C(=O)N2CCc3ccccc32)c1C	ROMK primary 3.2 | ROMK hit retest inactive
Cc1ccc(S(=O)(=O)Nc2cc(-c3nn(C)c(=O)c4ccccc34)ccc2N2CCOCC2)cc1	none (no result: KCC2 mod, S1P3 antagonist)
COC(=O)Cc1c(C)c2ccc(OCC(=O)N(C)C)cc2oc1=O	ROMK primary 1.4 (no result: S1P3 antagonist) | ROMK hit retest inactive
CN(C)c1ccc(C2CC(c3ccccc3)=Nc3nc(-c4ccccc4)cn32)cc1 (stereo not given)	none (no result: ROMK primary)
COc1cc2c(cc1OC)C(COc1ccc3c(C)cc(=O)oc3c1)N(C(=O)c1ccco1)CC2 (stereo not given)	none (no result: S1P3 antagonist, ROMK primary)
COc1cc2ncnc(NCc3ccccc3C)c2cc1OC	none (no result: S1P3 antagonist, ROMK primary) | ROMK hit retest inconclusive
O=C(CN(C1CC1)S(=O)(=O)c1ccc(S(=O)(=O)NC2CCCCC2)cc1)Nc1ccccc1	none (no result: ROMK primary)
O=C(c1ccc([N+](=O)[O-])cc1)N1CCSC1c1ccc(Cl)cc1 (stereo not given)	ROMK primary -3.35 | ROMK hit retest inconclusive
COc1ccc(OC)c(S(=O)(=O)Nc2c(C)cccc2C)c1	none
CCn1ccnc1C(O)c1ccccc1OC (stereo not given)	none (no result: KCC2 mod, S1P3 antagonist)
S=c1[nH]ccn1-c1cccc(Cl)c1Cl	none (no result: RAM network inh)
O=C(Nc1ccc2snnc2c1)N1CCOCC1	none (no result: ROMK primary) | ROMK hit retest inconclusive
COc1cc(/C=C2/C(=O)NN(c3ccc(Cl)cc3)C2=O)ccc1OC(=O)c1ccco1	ROMK primary -3.3 | ROMK hit retest inactive
O=[N+]([O-])c1ccc(N2CCN(c3ccc(Cl)nn3)CC2)cc1NC1CC1	none (no result: S1P3 antagonist, RAM network inh)
COC(=O)/C(=C/c1c[nH]c2ccccc12)[N+](=O)[O-]	ROMK primary -3.84 (no result: S1P3 antagonist) | ROMK hit retest 0.0625
O=C(N/C(=C/C=C\c1ccccc1)C(=O)N1CCOCC1)c1ccc(Br)cc1	none
COC(=O)c1cc(C(=O)N2CCN(c3cccc(C)c3C)CC2)cc([N+](=O)[O-])c1	ROMK primary 2.83 | ROMK hit retest inconclusive
OCC1(CCOc2ccccc2)CCN(C2Cc3ccccc3C2)CC1	ROMK primary -3 | ROMK hit retest 0.058
CCOc1ccc(NC(=O)CCN2CCN(S(=O)(=O)c3cc(Cl)ccc3OC)CC2)cc1	ROMK primary -2.41 (no result: KCC2 mod) | ROMK hit retest 0.0616
COc1cc(/C=C(\C#N)c2nc3ccccc3s2)cc([N+](=O)[O-])c1O	none
CC1=C(C)CS(=O)N(S(=O)(=O)c2ccccc2)C1 (stereo not given)	ROMK primary -5.5 (no result: KCC2 mod, S1P3 antagonist) | ROMK hit retest 0.047
CCN(CC)c1ccc2cc(C#N)c(=O)oc2c1	none (no result: KCC2 mod, ROMK primary) | ROMK hit retest 0.0456
COc1cc(NC2c3ccccc3C(=O)N2Cc2ccc3c(c2)OCO3)cc(OC)c1 (stereo not given)	none (no result: RAM network inh)
Cn1c(NNC(=O)C2CCCCC2)cc(=O)n(C)c1=O	none
O=C(Nc1ccc(O)c(-c2nc3ccccc3o2)c1)C1(c2ccc(Br)cc2)CCCC1	none (no result: ROMK primary) | ROMK hit retest inactive
COc1ccc(S(=O)(=O)N2CCN(c3ccccc3)CC2)cc1	none
Cc1ccc(-c2nc(CSCC(=O)NCCN3CCN(Cc4ccccc4)CC3)c(C)o2)cc1	ROMK primary -3.7 | ROMK hit retest inconclusive
N#C/C(=C\c1ccc(Cl)cc1)c1n[nH]c(Cn2cncn2)n1	ROMK primary -4.14 (no result: S1P3 antagonist) | ROMK hit retest 0.0472
COc1ccc(-n2nc(C#N)c(Cl)cc2=O)cc1	ROMK primary -2.8, S1P4 antagonist 30 | ROMK hit retest 0.052
Cc1ccc2c(c1)C(=O)C(=O)N2CCCOc1ccccc1	ROMK primary 3.6 | ROMK hit retest inactive
CC(C)OCCCNC(=O)c1ccc(NS(C)(=O)=O)cc1	none (no result: ROMK primary) | ROMK hit retest inactive
Brc1ccccc1OCCOc1cccc2cccnc12	none (no result: ROMK primary)
Cc1ccnc(NC(=O)CCC(=O)N(CC(=O)NC2CCCCC2)Cc2cccs2)c1	none | ROMK hit retest inactive
CCCn1ncc(/C=N/O)c1C	none (no result: RAM network inh, ROMK primary)
COc1cc(NS(=O)(=O)c2ccc(NC(=S)NC(=O)COc3ccccc3OC)cc2)nc(OC)n1	none
O=C(CCC(=O)OCC(F)(F)C(F)F)Nc1ccc(F)cc1F	none
COc1cc(/C=C2\SC(=S)N(Nc3ncc(C(F)(F)F)cc3Cl)C2=O)ccc1O	ROMK primary -3.69 (no result: S1P3 antagonist) | ROMK hit retest 0.0635

Assay outcomes as filed in PubChem BioAssay.
